Data published in PubChem BioAssay.
The source made the active and inactive calls.

Tests used:
[1] = binders of probe aFSTL3 on microarray, primary screen, stem cell growth factor project, biochemical, small-molecule microarray, fluorescence 635/667 (AID 1064); conditions: higher = more signal;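 note: measures binding of the biotinylated anti-FSTL3 antibody to printed compounds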
[2] = binders from COS7 lysate, DM2A8 probe, primary screen, torsin A project, cell lysate, small-molecule microarray, fluorescence 635/667 (AID 1065); conditions: higher = more signal, COS7 lysate expressing mutant human TOR1A
[3] = binders of probe aFGF2 on microarray, primary screen, stem cell growth factor project, biochemical, small-molecule microarray, fluorescence 635/667 (AID 1067); conditions: higher = more signal;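 note: measures binding of biotinylated aFGF2 protein to printed compounds on slides; z-score merges feature fluorescence and signal-to-noise across triplicate slides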
[4] = binders of probe aFGF10 on microarray, primary screen, stem cell growth factor project, biochemical, small-molecule microarray, fluorescence 635/667 (AID 1071); conditions: higher = more signal;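 note: score merges 667 nm spot intensity and signal to noise from triplicate slides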
[5] = molecular target: Neurogenic locus notch homolog protein 2 (Homo sapiens) (UniProt Q04721); experiment: Notch2 binders on small-molecule microarrays, primary screen, biochemical, small-molecule microarray, 635 nm fluorescence, stem cell growth factors (AID 1073); conditions: Notch2 binding, higher = more signal
[6] = molecular target: Pro-neuregulin-1, membrane-bound isoform (Homo sapiens) (UniProt Q02297); experiment: NRG1 binders on small-molecule microarrays, primary screen, psychiatric disease protein project, biochemical, small-molecule microarray, fluorescence 635/667 (AID 1075); conditions: NRG1 binding, 635 nm fluorescence, higher = more signal;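 note: score combines 667 nm spot fluorescence with signal to noise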
Pro-neuregulin-1, membrane-bound isoform (Homo sapiens), sequence (Q02297 whole entry, looked up, the tested form may be a part, canonical isoform): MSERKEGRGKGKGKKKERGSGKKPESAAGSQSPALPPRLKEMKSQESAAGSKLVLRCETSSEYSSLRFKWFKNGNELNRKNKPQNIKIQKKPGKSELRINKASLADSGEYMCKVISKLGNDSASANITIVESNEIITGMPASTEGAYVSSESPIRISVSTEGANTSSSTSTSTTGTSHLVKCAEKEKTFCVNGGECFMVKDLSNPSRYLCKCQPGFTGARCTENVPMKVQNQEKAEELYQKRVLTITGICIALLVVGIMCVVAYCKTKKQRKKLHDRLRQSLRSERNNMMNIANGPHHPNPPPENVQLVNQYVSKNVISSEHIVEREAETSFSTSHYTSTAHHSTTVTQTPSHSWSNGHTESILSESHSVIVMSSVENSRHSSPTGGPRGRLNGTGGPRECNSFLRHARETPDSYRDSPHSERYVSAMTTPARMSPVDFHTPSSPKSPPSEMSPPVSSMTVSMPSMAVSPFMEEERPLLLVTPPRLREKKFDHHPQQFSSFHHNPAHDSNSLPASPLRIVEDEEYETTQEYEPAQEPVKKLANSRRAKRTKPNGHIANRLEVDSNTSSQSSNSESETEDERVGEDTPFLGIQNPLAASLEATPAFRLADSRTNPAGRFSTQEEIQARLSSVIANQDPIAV

[7] = system: Neuregulin-1 EGF-like domain; experiment: binders of neuregulin-1 EGF-like domain, primary screen, biochemical, small-molecule microarray, 635 nm fluorescence (AID 1081); conditions: small-molecule microarray binding, higher = more signal;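 note: binding of the protein to compounds printed on small-molecule microarray slides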
[8] = FRG1 promoter luciferase signal modulators, primary screen, FRG1 inhibition for FSHD, cell-based, C2C12 myotubes, firefly/Renilla luciferase, luminescence (AID 1084); conditions: higher = more signal, called active from +8 up or from −8 down
[9] = binders of probe aFST on microarray, primary screen, stem cell growth factor project, biochemical, small-molecule microarray, fluorescence 635/667 (AID 1086); conditions: higher = more signal;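 note: score merges 667 nm fluorescence with signal-to-noise of each printed compound spot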
[10] = binders of probe aHhip on microarray, primary screen, stem cell growth factor project, biochemical, small-molecule microarray, fluorescence 635/667 (AID 1087); conditions: higher = more signal;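 note: score merges spot fluorescence at 667nm with spot signal to noise ratio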
[11] = system: PRMT1 (protein arginine N-methyltransferase 1); experiment: PRMT1 binders on small-molecule microarrays, primary screen, biochemical, small-molecule microarray, 635 nm fluorescence (AID 1088); conditions: small-molecule microarray binding, higher = more signal;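 note: binding of Prmt1 protein to compounds spotted on small-molecule microarray slides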
[12] = yeast growth modulation, basal conditions, primary screen, YJM789 clinical isolate, OD600, 24 h (AID 1089);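 note: growth of clinical yeast isolate S. cerevisiae YJM 789 seeded 1000 cells per well; test concentration not given here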; conditions: S. cerevisiae YJM789 growth, higher = more signal, called active from +8 up or from −8 down
[13] = fission yeast growth modulation, primary screen, strain 972, OD600, 24 h, no modulator (AID 1090);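 note: basal condition with compound alone and no growth modifier present; test concentration not given here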; conditions: S. pombe 972 growth, higher = more signal, called active from +8 up or from −8 down
[14] = S. cerevisiae growth modulation with rapamycin, primary screen, strain BY4716, OD600, 96 h (AID 1091); conditions: higher = more signal, called active from +8 up or from −8 down; note: test concentration not given here
[15] = molecular target: Torsin-1A-interacting protein 2 (Homo sapiens) (UniProt Q8NFQ8); experiment: LULL1 binders on small-molecule microarray, primary screen, cell lysate, human LULL1 lysate, 635/667 nm fluorescence (AID 1092); conditions: hLULL1 lysate binding, 635 nm fluorescence, higher = more signal;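 note: probe is lysate of COS7 cells overexpressing human LULL1; score merges per-feature 667 nm fluorescence with signal-to-noise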
Torsin-1A-interacting protein 2 (Homo sapiens), sequence (Q8NFQ8 whole entry, looked up): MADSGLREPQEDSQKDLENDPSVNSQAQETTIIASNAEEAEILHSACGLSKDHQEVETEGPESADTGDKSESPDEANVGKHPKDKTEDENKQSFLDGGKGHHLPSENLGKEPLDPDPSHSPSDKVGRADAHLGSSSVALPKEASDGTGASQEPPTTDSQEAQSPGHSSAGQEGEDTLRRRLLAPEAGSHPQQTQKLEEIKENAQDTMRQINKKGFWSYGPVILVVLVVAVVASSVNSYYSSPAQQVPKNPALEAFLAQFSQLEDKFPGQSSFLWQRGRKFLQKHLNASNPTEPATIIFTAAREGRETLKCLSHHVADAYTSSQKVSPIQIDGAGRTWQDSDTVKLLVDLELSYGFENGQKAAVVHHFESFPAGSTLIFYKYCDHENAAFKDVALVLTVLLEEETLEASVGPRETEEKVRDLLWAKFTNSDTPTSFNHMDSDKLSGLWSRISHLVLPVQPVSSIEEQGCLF

[16] = E. coli growth modulation, two-sided OD650, primary screen, E. coli filamentation project, strain DRC41, 24 h (AID 1093); conditions: OD650, 24 h, higher = more signal, called active from +8 up or from −8 down;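 note: MC1000 strain lacking acrAB efflux and sulA so SOS filamentation is blocked; test concentration not given here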
[17] = small-molecule microarray binders of probe aLefty2, primary screen, biochemical, biotinylated probe, 635/667 nm fluorescence (AID 1094); conditions: higher = more signal;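 note: score merges spot fluorescence near 667 nm with spot signal-to-noise ratio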
[18] = system: Noggin (protein binding on small-molecule microarray); experiment: Noggin binders on small-molecule microarray, primary screen, biochemical, 635/667 nm fluorescence (AID 1095); conditions: 635 nm fluorescence, higher = more signal;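 note: score merges 667 nm feature fluorescence with signal to noise over triplicate slides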
[19] = molecular target: Neurogenic locus notch homolog protein 3 (Homo sapiens) (UniProt Q9UM47); experiment: NOTCH3 binders on small-molecule microarray, primary screen, biochemical, 635/667 nm fluorescence (AID 1096); conditions: NOTCH3 binding, 635 nm fluorescence, higher = more signal
Neurogenic locus notch homolog protein 3 (Homo sapiens), sequence (Q9UM47 whole entry, looked up): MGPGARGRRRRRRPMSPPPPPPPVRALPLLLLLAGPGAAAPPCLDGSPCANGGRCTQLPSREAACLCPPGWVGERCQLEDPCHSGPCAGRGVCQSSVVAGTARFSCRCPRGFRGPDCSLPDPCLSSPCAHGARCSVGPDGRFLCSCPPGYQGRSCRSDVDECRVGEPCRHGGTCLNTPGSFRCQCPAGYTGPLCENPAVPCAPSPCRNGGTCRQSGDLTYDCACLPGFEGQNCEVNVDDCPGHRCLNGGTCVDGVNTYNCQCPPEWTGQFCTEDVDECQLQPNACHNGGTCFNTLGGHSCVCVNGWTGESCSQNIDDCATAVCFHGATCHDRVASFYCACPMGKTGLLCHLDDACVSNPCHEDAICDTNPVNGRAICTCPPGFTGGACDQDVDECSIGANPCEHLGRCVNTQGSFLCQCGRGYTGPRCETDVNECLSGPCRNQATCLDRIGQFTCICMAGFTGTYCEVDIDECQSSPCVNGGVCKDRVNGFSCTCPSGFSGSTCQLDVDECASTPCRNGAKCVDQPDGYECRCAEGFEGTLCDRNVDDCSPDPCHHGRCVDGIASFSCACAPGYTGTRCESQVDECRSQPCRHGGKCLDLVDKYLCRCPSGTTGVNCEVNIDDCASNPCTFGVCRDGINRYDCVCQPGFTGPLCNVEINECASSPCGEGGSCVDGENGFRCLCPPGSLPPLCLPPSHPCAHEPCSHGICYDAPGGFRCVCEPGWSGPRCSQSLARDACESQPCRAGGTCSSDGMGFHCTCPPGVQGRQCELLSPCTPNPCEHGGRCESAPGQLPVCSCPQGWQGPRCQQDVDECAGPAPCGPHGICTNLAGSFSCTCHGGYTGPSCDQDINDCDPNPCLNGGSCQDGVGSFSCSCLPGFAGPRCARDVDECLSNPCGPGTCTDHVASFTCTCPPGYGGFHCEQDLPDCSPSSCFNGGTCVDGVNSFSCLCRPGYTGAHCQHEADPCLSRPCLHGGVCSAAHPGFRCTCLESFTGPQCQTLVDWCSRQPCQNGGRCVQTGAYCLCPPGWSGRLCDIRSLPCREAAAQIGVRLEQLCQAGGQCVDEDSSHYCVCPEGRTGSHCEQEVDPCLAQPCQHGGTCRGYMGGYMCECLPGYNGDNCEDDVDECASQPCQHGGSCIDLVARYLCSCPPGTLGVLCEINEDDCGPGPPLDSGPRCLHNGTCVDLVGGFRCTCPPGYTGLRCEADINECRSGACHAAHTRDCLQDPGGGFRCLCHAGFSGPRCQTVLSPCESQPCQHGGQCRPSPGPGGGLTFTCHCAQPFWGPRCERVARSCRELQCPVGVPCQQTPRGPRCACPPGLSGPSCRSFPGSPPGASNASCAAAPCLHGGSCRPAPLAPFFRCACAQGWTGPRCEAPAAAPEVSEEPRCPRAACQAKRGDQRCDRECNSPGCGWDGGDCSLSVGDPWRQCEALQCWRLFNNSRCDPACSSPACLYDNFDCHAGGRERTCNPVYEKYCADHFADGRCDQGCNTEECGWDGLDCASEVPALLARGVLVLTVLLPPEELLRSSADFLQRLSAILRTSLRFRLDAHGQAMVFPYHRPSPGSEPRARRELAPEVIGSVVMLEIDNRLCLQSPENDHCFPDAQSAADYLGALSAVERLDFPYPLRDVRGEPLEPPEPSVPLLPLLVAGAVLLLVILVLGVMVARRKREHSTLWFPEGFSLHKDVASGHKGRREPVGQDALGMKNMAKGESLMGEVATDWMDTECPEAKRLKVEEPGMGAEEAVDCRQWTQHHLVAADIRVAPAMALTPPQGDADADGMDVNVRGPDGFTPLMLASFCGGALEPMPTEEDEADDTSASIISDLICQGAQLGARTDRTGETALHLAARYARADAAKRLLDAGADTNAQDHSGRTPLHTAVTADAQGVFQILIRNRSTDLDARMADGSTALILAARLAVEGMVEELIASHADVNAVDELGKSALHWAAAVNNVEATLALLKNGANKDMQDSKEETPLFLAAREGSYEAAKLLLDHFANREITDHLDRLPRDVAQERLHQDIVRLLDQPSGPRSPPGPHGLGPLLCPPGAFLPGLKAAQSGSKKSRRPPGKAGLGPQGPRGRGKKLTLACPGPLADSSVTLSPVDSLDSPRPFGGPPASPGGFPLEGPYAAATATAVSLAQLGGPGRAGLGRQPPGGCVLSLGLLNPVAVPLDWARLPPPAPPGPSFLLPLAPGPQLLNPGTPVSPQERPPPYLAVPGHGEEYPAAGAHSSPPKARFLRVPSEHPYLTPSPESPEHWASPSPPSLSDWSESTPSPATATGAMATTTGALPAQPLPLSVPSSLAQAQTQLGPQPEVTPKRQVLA

[20] = small-molecule microarray binders of probe aEGFR, primary screen, biochemical, biotinylated probe, 635/667 nm fluorescence (AID 1097); conditions: higher = more signal;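 note: probe is a biotinylated anti-EGFR antibody binding compounds printed on slides; score combines fluorescence near 667 nm and signal to noise of each spot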

SMILES	composite z-score [1]	composite z-score [2]	composite z-score [3]	composite z-score [4]	composite z-score [5]	composite z-score [6]	composite z-score [7]	z-score [8]	composite z-score [9]	composite z-score [10]	composite z-score [11]	z-score [12]	z-score [13]	z-score [14]	composite z-score [15]	z-score [16]	composite z-score [17]	composite z-score [18]	composite z-score [19]	composite z-score [20]
Cc1cccc([C@H]2C[C@H]3C(Br)=C[C@@H]2C(=O)[C@]32CO2)c1	0.165	0.0316	-0.182	-0.228	-0.0632	-0.424	-0.779	1.02 (inactive)	-0.264	-0.0169	-0.373	-0.749 (inactive)	-20.5 (active)	-1.2 (inactive)	-0.831	0.779 (inactive)	-0.0416	-0.329	-0.867	-0.626
O=C(NCCN1CCOCC1)[C@@H]1c2ccccc2C(=O)N(Cc2ccccc2)[C@H]1c1ccc(CO)cc1	0.39	-0.334	-0.175	-0.961	-0.913	1.77	1.1	-0.508 (inactive)	-0.0557	-0.312	-0.845	-0.0009 (inactive)	0.253 (inactive)	-0.412 (inactive)	0.0893	0.311 (inactive)	-0.129	0.278	-0.036	-0.204
CN1C=C(C(=O)OCCS(C)(=O)=O)C(C(=O)OCCS(C)(=O)=O)=CC(c2ccc(CO)cc2)=CC1c1cccs1 (stereo not given)	-0.0269	-0.0376	-0.0448	0.236	-0.0588	1.47	1.03	2.55 (inactive)	0.0216	0.0024	0.568	0.379 (inactive)	-3.74 (inactive)	0.148 (inactive)	2.01	0.326 (inactive)	-0.116	0.484	0.407	-0.0594
[N-]=[N+]=NCc1ccccc1[C@@H]1OC(c2ccc(OCCCO)cc2)=N[C@]1(Cc1ccccc1N=[N+]=[N-])C(=O)N1CCCCC1	-0.0244	1.17	-0.0599	0.227	1.55	1.16	1.23	-0.878 (inactive)	0.882	0.38	1.38	-0.0524 (inactive)	-1.17 (inactive)	2.24 (inactive)	3.18	0.379 (inactive)	0.0216	0.345	0.921	0.706
C=C(/C(=C/C[C@@H](OC(=O)c1ccncc1)c1cccc(OCCO)c1)c1cnc2ccccc2c1)C(C)C	0.21	0.375	-0.123	1.15	1.22	0.788	1.17	2.61 (inactive)	0.573	-0.116	1.55	-2.06 (inactive)	-1.77 (inactive)	1.29 (inactive)	2.03	0.915 (inactive)	-0.0042	1.27	1.02	0.074
O=C1O[C@H](c2ccccc2)[C@H](c2ccccc2)N2[C@H]1[C@@H](C(=O)O)[C@]1(C(=O)Nc3ccc(C#CC4(O)CCCCCC4)cc31)[C@H]2c1ccc(O)cc1	-0.252	0.128	-0.166	0.439	-0.0475	1.28	0.866	-0.278 (inactive)	-0.247	-0.134	0.871	-0.386 (inactive)	-1.22 (inactive)	-1.76 (inactive)	3.14	2.04 (inactive)	-0.142	-0.292	0.0139	0.192
CC(C)CNC(=O)[C@@]1(c2ccc([N+](=O)[O-])cc2)CC(=O)N(C2CCCCC2)[C@@H]1c1ccc(CO)cc1	0.574	0.219	0.0353	-0.0872	0.554	0.452	1.26	-0.639 (inactive)	0.859	-0.132	0.566	-0.563 (inactive)	-0.514 (inactive)	-0.548 (inactive)	2.54	0.861 (inactive)	0.136	-0.318	-0.0858	-0.0989
[N-]=[N+]=Nc1ccccc1C[C@]1(C(=O)NCc2ccccc2)COC(c2ccc(OCCCO)cc2)=N1	0.191	0.666	0.113	1.27	0.777	1.24	1.21	-1.36 (inactive)	0.892	-0.207	1.32	1.04 (inactive)	0.184 (inactive)	32.1 (active)	3.33	1.04 (inactive)	0.0573	0.544	1.08	-0.0669
O=c1cccc(-c2ccco2)o1	-0.539	0.336	-0.132	0.694	0.386	0.904	0.498	0.557 (inactive)	0.0153	-0.0994	1.29	-0.445 (inactive)	-0.311 (inactive)	0.167 (inactive)	0.108	-0.696 (inactive)	-0.0963	1.32	0.832	0.0023
Cc1ccc(S[C@]2(C(=O)NCC(C)C)CC(=O)N(C3Cc4ccccc4C3)[C@@H]2c2ccc(CO)cc2I)cc1	0.757	-0.5	-0.0238	0.166	-1.01	0.123	-0.126	-1.83 (inactive)	0.962	0.513	-0.409	-0.766 (inactive)	-1.49 (inactive)	1.51 (inactive)	0.724	-0.0979 (inactive)	0.0349	-1.45	-0.933	-0.294
